Consider 39 compounds from ChEMBL document CHEMBL3433997, “St. Jude Leishmania screening dataset” (2016).

The structures appear in SMILES notation.

The target in the experiment is Hexose transporter 1 (Plasmodium falciparum) (UniProt O97467). Nature of the experiment: ST_JUDE_LEISH: Cytotoxicity at 2uM final concentration against transgenic Leishmania Mexicana promastigotes LmPfHT that are glucose transport deficient and complemented with the Plasmodium falciparum hexose transporter. Activity is measured by DNA content using SYBR green in vitro. The experiment is classed as functional.
A word on the inhibition: it is the change of the read-out against control, counted positive when it falls. As to `COc1ccc2nc(C)cc(N/N=C/c3ccc([N+](=O)[O-])o3)c2c1`, the inhibition turned out to be 6.04%.
Turning to `CNC(=O)c1ccccc1Nc1nc(Nc2ccc(C(=O)O)cc2)ncc1Cl`, the inhibition was found to be 1.77%.
For `CC(C)C[C@H](Nc1ccnc(NCC2CCCCC2)n1)C(=O)NCCOc1ccccc1`, the inhibition amounted to 3.02%.
For `CC[C@H](C)CNC(=O)c1ccnc(-c2ccc(CNC3Cc4ccccc4C3)cc2)c1`, the inhibition was 0.08%.
Next, `COc1ccc(CNCc2ccc(-c3ccc(CNCCc4ccccc4)cn3)cc2)cn1`: -0.51%.
Next, `O=C(Nc1ccc(-c2nc3ccccc3[nH]2)cc1)C1CCCN(CC2CC2)C1` (centres undefined): 10.8%.
For the compound `c1cc(CN2CCN(CCN3CCOCC3)CC2)cc(-c2cccc(-c3nc4ccccc4[nH]3)c2)c1`, the inhibition was -0.24%.
With `CCOC(=O)c1cnc2c(C(F)(F)F)cccc2c1Nc1ccc(O)cc1` the figure was 8.44%.
Next, `CN1CCN(Cc2ccc(-c3cc4c(Nc5ccc(OCc6cccc(F)c6)c(Cl)c5)ncnc4s3)[nH]2)CC1`: 11.4%; `COc1ccc2[nH]ccc(=NN=Cc3cccc(F)c3)c2c1`: 2.87%.
With `CCOc1cc(O)c(-c2nc(N)ncc2-c2ccc3c(c2)OCCO3)cc1CC` the figure was 11%; with `O=C(NC1CCCCC1)N(Cc1cccc(-c2cccc(CNC3CCCC3)c2)c1)C1CCN(Cc2ccccc2)CC1`, 6.23%; with `Cc1[nH]c(C)c(-c2ccc(-c3ccc(OC(F)(F)F)cc3)cc2)c(=O)c1Br`, 4.25%.
Take `CS(=O)(=O)c1cccc(-c2cnc3[nH]cc(-c4cccc(CCN)c4)c3c2)c1`: the inhibition came out at 3.48%.
As for `Clc1cc(Nc2ccnc3ccc(Br)cc23)ccc1Oc1ccc2ccccc2c1Cl`, the inhibition is 5.44%.
As to `O=C(NCc1ccccc1)C1Cc2c([nH]c3ccc(Br)cc23)C2(CCN(Cc3ccccc3)CC2)N1` (centres undefined), the inhibition came to 3.23%.
With `Fc1ccc2[nH]c(-c3ccc(-c4ccc(CNCCN5CCNCC5)cc4)cc3)nc2c1` the figure was 1.53%; with `CCn1cc(C=C2Oc3c(ccc(O)c3CN3CCCCC3C)C2=O)c2ccccc21` (centres undefined), 5.13%; with `CC1(C)NC(=N)N=C(NOCC=Cc2ccccc2)N1`, 2.87%.
Next, `Cc1ccc(NC(=O)c2ccc(Cl)cc2)cc1-c1ccc(C(=O)Nc2ccncc2)cc1`: 1.31%; `O=C(Nc1ccc(C(F)(F)F)cc1)c1cccc(S(=O)(=O)NCC2CCCN(CC3CCCCC3)C2)c1` (centres undefined): 2.62%.
Turning to `O=C(c1ccc([N+](=O)[O-])o1)N1CCN(c2nc3c(F)cc(F)cc3s2)CC1`, the inhibition amounted to 6.03%.
Consider `COCCNC(=O)C1CCN(C(c2ccc(Cl)cc2)c2ccc(Cl)cc2)CC1`, for which the inhibition is 6.03%.
Next, `CCN(CC)CCOc1ccc(C(O)(C#CC(O)(c2ccccc2)c2ccc(OCCN(CC)CC)cc2)c2ccccc2)cc1` (centres undefined): -2.58%; `CC(CN(C)C)C(=O)Nc1ccc(-c2ccc(-c3nc4ccccc4[nH]3)cc2)cc1` (centres undefined): 3.01%; `NC1=NC(c2ccccc2)(c2ccccc2)C(=O)N1CCOc1ccccc1`: 0.96%.
With `CCN1CCN(c2cc(C)c3cc(NC(=O)c4ccc([N+](=O)[O-])c(C)c4)ccc3n2)CC1` the figure was 5.06%; with `CCOC(=O)c1c(CN(CC)CC)n(-c2ccccc2)c2cc(Br)c(O)cc12`, 3.81%; with `CC(C)c1cn2c3c(cc(C(=O)N[C@@H](Cc4ccccc4)[C@H](O)CNC4CCOCC4)cc13)N(C)S(=O)(=O)CC2`, 2.83%.
Next, `CC(C)OCCCNC(=O)c1nc(-c2cccc(C(F)(F)F)c2)sc1C(C)C`: 4.03%.
For the compound `Nc1nccc2ccc(OC3CCCCC3)cc12`, the inhibition came to 1.26%.
With `Cc1ccc(Nc2nnc(SCC(=O)Nc3ccc(CN4CCCC4)cc3)s2)cc1` the figure was -0.59%.
Next, `Cc1cccc(Cn2ccc3c(N)nc(N)nc32)c1`: 3.14%; `O=C(NCCCCCN1CCC(c2c[nH]c3ccccc23)CC1)Nc1cccc(C(F)(F)F)c1`: -2.05%; `CN1CCN(c2nsc3ccc(-c4ccc(NC(=O)Nc5ccccc5)cc4)cc23)CC1`: 0.56%.
Take `CC(C)C(=O)NC(Nc1ccc([N+](=O)[O-])cc1)C(Cl)(Cl)Cl` (centres undefined): the inhibition was determined as 3.53%.
With `COC(=O)c1noc(C)c1I` the figure was 0.08%; with `COc1ccc(CCC(C)N2CC(N)C(c3cn(C)c4cnccc34)C2)cc1` (centres undefined), 9.62%; with `NC(=O)c1cc2nc(Nc3ccc(F)cc3)nc(Nc3ccc(S(N)(=O)=O)cc3)c2[nH]1`, 0.26%.
